Compound activity from PubChem.
Shown is part of a subset that was picked to be rich in hits.
LmPK inh – blocks Leishmania mexicana pyruvate kinase activity. Q27686. purified LmPK, Kinase-Glo ATP luminescence, 1 h. Potency, µM (series often up to 57.5 µM), for the others: top-dose activity change, negative = inhibition, usual class: inhibitors. 290,000 compounds, 0.37% hits. AID 1721; further: potency means the concentration at half of the fitted maximal effect; on the % scale 0 is the no-effect control and ±100 the full control effect
Target sequence (Q27686 whole entry, looked up): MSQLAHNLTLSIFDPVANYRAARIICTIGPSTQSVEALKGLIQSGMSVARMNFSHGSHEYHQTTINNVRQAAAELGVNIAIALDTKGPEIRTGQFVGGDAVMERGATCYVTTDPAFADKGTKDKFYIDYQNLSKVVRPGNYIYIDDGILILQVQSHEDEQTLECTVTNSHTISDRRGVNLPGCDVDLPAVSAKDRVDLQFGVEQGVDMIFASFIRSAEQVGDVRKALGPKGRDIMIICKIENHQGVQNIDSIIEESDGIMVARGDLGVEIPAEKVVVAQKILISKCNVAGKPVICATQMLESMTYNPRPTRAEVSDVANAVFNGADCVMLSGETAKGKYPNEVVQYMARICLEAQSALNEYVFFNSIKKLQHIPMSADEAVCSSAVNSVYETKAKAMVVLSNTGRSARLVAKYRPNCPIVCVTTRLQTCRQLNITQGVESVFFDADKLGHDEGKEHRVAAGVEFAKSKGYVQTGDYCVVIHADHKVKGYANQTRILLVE
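Kinase-Glo luminescence read after 1 h RT reaction of 0.1 nM LmPK with 0.5 mM PEP and 0.1 mM ADP. Activity scaled between uninhibited and enzyme-free controls.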
Tb PYK inh – blocks Trypanosoma brucei pyruvate kinase; Q57TT1; TbPYK enzyme, Kinase-Glo Plus ATP luminescence, 45 min; Potency, µM (series often up to 76.8 µM), for the others: at the highest dose activity, negative = inhibition, hits mostly inhibitors; 410,000 compounds, 0.12% hits; AID 624173; further: potency means the concentration at half of the fitted maximal effect; on the % scale 0 is the no-effect control and ±100 the full control effect; nearly all actives have a fitted effect of over 50% in size
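Assay buffer: 50 mM TEA pH 7.2, 100 mM KCl, 10 mM MgCl2, 0.05% BSA, 0.01% Tween-20. Pyruvate kinase from T. brucei plus substrate met compound, then ADP (130 uM final). Luminescence was read post 45 min RT.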
RE007 growth inh – less growth of the S. pombe RE007 Vpr strain | S. pombe RE007 Vpr strain, BacTiter-Glo ATP luminescence, 24 h | Potency, µM (series often up to 92.2 µM), for inactives: top-dose activity change, negative = less growth, actives largely listed as inhibitors | 360,000 compounds, 0.21% hits | AID 651644; active means well fitted falling curve with a large enough effect; inconclusive means small, poorly fitted or top-dose-only effect; inactive means no such curve, though single readings can be large or run the other way; further: potency means the concentration at half of the fitted maximal effect; on the % scale 0 is the no-effect control and ±100 the full control effect; nearly all actives have a fitted effect of over 50% in size
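Fission yeast strain RE007, carrying one chromosomally integrated HIV-1 vpr copy, was seeded at OD 0.01 in PMG+AL medium with 23 nL pinned compound. After 24 h at 30 °C and 99% humidity, viability was read by BacTiter-Glo luminescence.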
Giardia FBPA inh – inhibitors of Giardia lamblia fructose-1,6-bisphosphate aldolase; A8B2U2; 290,000 compounds, 0.71% hits; Potency, µM (doses to about 59.6 µM), without a hit: at the highest dose activity, negative = inhibition, usual class: inhibitors; purified Giardia FBPA; AID 2451; further: potency means the concentration at half of the fitted maximal effect; on the % scale 0 is the no-effect control and ±100 the full control effect; nearly all actives have a fitted effect of over 55% in size
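Giardia FBPA (40 nM reagent) was preincubated 10 min at RT with compound (up to 57.5 uM final), then substrate plus GAPDH/TPI/NAD/arsenate coupling system with diaphorase/resazurin was added; resorufin fluorescence (525/598 nm) was read after 20 min.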
Cycloheximide cs – counter-screen hit for Shiga toxin inhibitors, cycloheximide; 300,000 compounds, 12% hits; max response, %; cell reporter, cycloheximide protein synthesis inhibition counterscreen; in the data active means max response mostly above about 13%, no sharp cut-off; inactive means mostly below about 14%; further: read at 38.3 µM for the half of the compounds with a filed dose; 0% is about no effect
Shiga toxin inh – blocks Shiga toxin action in Vero cells. Vero cells, Shiga toxin protein synthesis inhibition reporter. inhibition, % at 38.7 µM. 290,000 compounds, 9.2% hits. AID 2315; in the data active means inhibition mostly above about 28%, no sharp cut-off; inactive means mostly below about 43%; further: 0% is about no effect
The depositor's hits bear a star; [ ] = another dose, or the depositor's remark. Unless noted, the call rests on the fitted dose curve; in most records, active means well fitted curve in the direction sought with a large enough effect; inconclusive means small, poorly fitted or top-dose-only effect, or another doubt; inactive means no such curve, though single readings can be large; an effect the other way counts as inactive or inconclusive.

For CCCOc1ccc(/C=C/C(=O)Nc2sc3c(c2C(=O)OCC)CCC(C)C3)cc1OC (configuration not stated) the results were Tb PYK inh 2.8%.
Screening O=C1CC(c2nnc(Cc3ccc(F)cc3Cl)o2)CN1c1ccccc1 (configuration not stated) returned Tb PYK inh -7.4%.
CC1=CC2C(C)(C)CC(=O)C[C@]2(C)CC1COc1ccc2c(c1)CC(=O)C=C2 (some centres not stated) was read as Giardia FBPA inh -5.3%.
`CCOc1ccc2nc(SCc3ccc(F)cc3)sc2c1` gave LmPK inh -7.1%, Tb PYK inh -3.2%, RE007 growth inh -11.2%, Giardia FBPA inh 1.0%, Cycloheximide cs 37.2* and Shiga toxin inh 35.6*.
`CSc1ccccc1C(=O)N1CCCC(CNC(=O)c2ccc(F)cc2)C1` (configuration not stated) gave LmPK inh 1.7%, Tb PYK inh -3.3%, RE007 growth inh 7.8%, Giardia FBPA inh 3.7%, Cycloheximide cs 19.3 and Shiga toxin inh 29.5.
For O=C1C(Cl)=C(Nc2ccc3cn[nH]c3c2)C(=O)c2ccccc21 the results were LmPK inh inconclusive, Tb PYK inh -23.1%, RE007 growth inh 31.6µM*, Giardia FBPA inh inconclusive, Cycloheximide cs -13.1 and Shiga toxin inh -12.0.
O=C(Nc1ccccc1)N(CCN1CCOCC1)Cc1ccccc1F was read as LmPK inh -4.7%, Tb PYK inh -3.8%, RE007 growth inh -0.4%, Giardia FBPA inh 0.1%, Cycloheximide cs 15.2* and Shiga toxin inh -3.1.
For CC(C)(C)C1CCc2nc(NC(=O)c3cccc(Cl)c3)sc2C1 (configuration not stated) the results were Tb PYK inh -0.8%.
Screening CCOc1ccccc1NC(=O)CCc1c(C)nc2cc(-c3ccccc3)nn2c1C returned Tb PYK inh 0.4%.
`CSc1ncccc1C(=O)Nc1nc(C(C)(C)C)cs1` gave LmPK inh 11.1%, Tb PYK inh -1.2%, RE007 growth inh 2.5%, Giardia FBPA inh -3.7%, Cycloheximide cs 21.2* and Shiga toxin inh 17.7*.
For CCCn1c(C)cc(C(=O)CSc2nc3ccccc3c(=O)n2Cc2ccco2)c1C the results were LmPK inh 1.1%, Tb PYK inh 2.9%, RE007 growth inh 9.9%, Giardia FBPA inh -3.2%, Cycloheximide cs 49.3* and Shiga toxin inh 57.0*.
For COCCCNC(=S)Nc1cc2oc3ccccc3c2cc1OC the results were LmPK inh -3.8%, Tb PYK inh -2.0%, RE007 growth inh -15.2%, Giardia FBPA inh -1.7%, Cycloheximide cs 10.7* and Shiga toxin inh 17.1.
CCOc1ccc(NC(=O)CCC(=O)N/N=C/c2ccc3c(c2)OCO3)cc1 was read as LmPK inh -5.9%, Tb PYK inh 1.5%, RE007 growth inh 11.0%, Giardia FBPA inh 2.1%, Cycloheximide cs 23.0* and Shiga toxin inh 28.5.
Screening CCOc1ccc(NC(=O)Cn2sc3nc(C)cc(C)c3c2=O)cc1 returned LmPK inh -16.1%, Tb PYK inh 5.62µM*, RE007 growth inh -15.7%, Giardia FBPA inh -6.2%, Cycloheximide cs -1.6 and Shiga toxin inh 14.6.
For Cc1ccc(N2C(=O)CS(=O)(=O)C23C(=O)N(Cc2ccccc2C)c2ccccc23)cc1Cl (configuration not stated) the results were Tb PYK inh 1.7%.
`CC(OC(=O)CSc1ccc(F)cc1)C(=O)NC1(C#N)CCCCC1` (configuration not stated) gave LmPK inh -3.4%, Tb PYK inh -3.9%, RE007 growth inh 5.1%, Cycloheximide cs 7.3* and Shiga toxin inh 18.0.
`Cc1ccc(-c2nnc(SCc3ccccc3C#N)o2)cc1` gave Tb PYK inh -3.0%.
Screening COC(=O)c1ccc(N=NNc2ccccc2)cc1 returned LmPK inh -8.9%, Tb PYK inh -3.0%, RE007 growth inh 0.3%, Giardia FBPA inh -19.5%, Cycloheximide cs 53.3* and Shiga toxin inh 131.3*.
Screening Cc1c(Cl)cccc1-n1ncc(C(=O)Nc2ccc3c(c2)OCCO3)c1C1CCN(C(=O)OC(C)(C)C)CC1 returned Tb PYK inh 4.5%.
For CC(C)C(=O)OCC(=O)[C@@]12OC(C3CCCCC3)O[C@@H]1CC1C3CCC4=CC(=O)C=C[C@]4(C)C3[C@@H](O)C[C@@]12C (some centres not stated) the results were Tb PYK inh -8.5%.
O=C(/C=C/c1ccc(OC2CSC2)cc1)c1ccccc1 was read as LmPK inh 25.1µM*, Tb PYK inh inconclusive, RE007 growth inh inconclusive, Giardia FBPA inh 0.0%, Cycloheximide cs 47.3* and Shiga toxin inh 124.9*.
For CCn1c(=NC(=O)c2ccc(S(=O)(=O)N3CCCC3)cc2)sc2cc(Br)ccc21 the results were Tb PYK inh -1.7%.
c1cncc(-c2nnc(-c3cccnc3)nn2)c1 was read as LmPK inh -26.9%, Tb PYK inh -19.4%, RE007 growth inh 22.4µM*, Giardia FBPA inh inconclusive, Cycloheximide cs 0.6 and Shiga toxin inh -0.5.
Screening N=C(C[C@@H](O)COc1ccccc1-c1ccccc1)N1CCCCC1 returned Giardia FBPA inh 3.6%.
Screening CCCCCCOc1ccc(C2C(=O)N(C3CCCCC3)CC(=O)N2CCCC)cc1 (configuration not stated) returned Tb PYK inh 7.3%.
`CNC(=O)c1ccccc1Sc1ccc2c(/C=C/c3ccccn3)n[nH]c2c1` gave Tb PYK inh 0.0%.
For Cc1ccc(NC(=O)COc2ccccc2)cc1Cl the results were LmPK inh 2.2%, Tb PYK inh 1.4%, RE007 growth inh -6.8%, Giardia FBPA inh 9.0%, Cycloheximide cs 16.9* and Shiga toxin inh 102.0*.
CC(=O)Nc1ccc(SCCN2CCN(CC(C)C)CCC2=O)cc1 was read as Giardia FBPA inh 1.3%, Cycloheximide cs -5.1 and Shiga toxin inh -4.6.
O=C(c1cc(COc2cccc3cnccc23)on1)N1CCCC(CCCO)C1 (configuration not stated) was read as LmPK inh -4.4%, Tb PYK inh 26.6%, RE007 growth inh -8.1%, Giardia FBPA inh 3.7%, Cycloheximide cs -2.1 and Shiga toxin inh -17.5.
`CS(=O)(=O)N1CCc2cc(C(=O)Nc3ccc(Cl)c(C(F)(F)F)c3)ccc21` gave Tb PYK inh -7.0%.
`Cc1ccc(C(=O)OCc2nnc(-c3ccc(Br)cc3)o2)cc1` gave LmPK inh 8.6%, Tb PYK inh 0.5%, RE007 growth inh -5.1%, Giardia FBPA inh 2.5%, Cycloheximide cs 4.3 and Shiga toxin inh 18.8.
`CC(NC(=O)c1cc2ccccc2oc1=O)c1ccccc1` (configuration not stated) gave LmPK inh -3.0%, Tb PYK inh 1.1%, RE007 growth inh -19.7%, Giardia FBPA inh 1.4%, Cycloheximide cs 19.6* and Shiga toxin inh 47.1*.
